Assay results as given in ChEMBL document CHEMBL3433997, “St. Jude Leishmania screening dataset” (2016).
Where “and” joins values, the source holds several entries; their conditions need not be identical. Identical values can stand only once.

Legend:
Assay type in all cases: functional
[1] = molecular target: Solute carrier family 2, facilitated glucose transporter member 1 (Homo sapiens) (UniProt P11166); test: ST_JUDE_LEISH: Cytotoxicity at 2uM final concentration against transgenic Leishmania Mexicana promastigotes LmGLUT1 that are glucose transport deficient and complemented with the human glucose transporter GLUT1. Activity is measured by DNA content using SYBR green in vitro
[2] = molecular target: Hexose transporter 1 (Plasmodium falciparum) (UniProt O97467); test: ST_JUDE_LEISH: Cytotoxicity at 2uM final concentration against transgenic Leishmania Mexicana promastigotes LmPfHT that are glucose transport deficient and complemented with the Plasmodium falciparum hexose transporter. Activity is measured by DNA content using SYBR green in vitro
[3] = molecular target: Glucose transporter (Leishmania mexicana) (UniProt O61059); test: ST_JUDE_LEISH: Cytotoxicity at 2uM final concentration against transgenic Leishmania Mexicana promastigotes LmGT2 that are glucose transport deficient and complemented with the L. Mexicana glucose transporter 2. Activity is measured by DNA content using SYBR green in vitro

Sequence of Solute carrier family 2, facilitated glucose transporter member 1 (Homo sapiens) (P11166 whole entry): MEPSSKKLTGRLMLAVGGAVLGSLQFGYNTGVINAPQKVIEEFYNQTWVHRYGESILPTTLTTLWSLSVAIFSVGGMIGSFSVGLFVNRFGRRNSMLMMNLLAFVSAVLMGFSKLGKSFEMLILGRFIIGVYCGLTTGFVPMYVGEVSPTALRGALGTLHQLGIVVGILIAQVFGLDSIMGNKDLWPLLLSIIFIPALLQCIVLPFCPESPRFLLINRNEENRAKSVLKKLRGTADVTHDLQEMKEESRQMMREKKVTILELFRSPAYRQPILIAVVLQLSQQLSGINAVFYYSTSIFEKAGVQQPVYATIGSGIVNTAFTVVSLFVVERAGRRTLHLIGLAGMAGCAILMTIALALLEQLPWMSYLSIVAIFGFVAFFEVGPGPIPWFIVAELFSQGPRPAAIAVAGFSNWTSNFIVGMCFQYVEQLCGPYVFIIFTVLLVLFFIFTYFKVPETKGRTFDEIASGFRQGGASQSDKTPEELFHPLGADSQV

Compound	inhibition [1]	inhibition [2]	inhibition [3]
CC(=O)c1cccc(NC(=O)C2c3ccccc3C(=O)N(CC(C)C)C2c2cccs2)c1 (stereo unspecified)	-0.21%	0.13%	0.19%
CCOC(=O)c1ccc(NC(=O)Nc2ccc(-c3ccc(-c4nc5cccc(C)c5[nH]4)s3)cc2)cc1	1.67%	0.41%	0.88%
N#Cc1ccc(Sc2nnc(-c3ccccc3Cl)n2CC2CCCCC2)cc1[N+](=O)[O-]	2.9%	3.12%	0.82%
COc1ccc(CN(C)CCOc2ccc(NC(=O)c3cccc4c(=O)cc(-c5ccccc5)[nH]c34)cc2)cc1OC	0.9%	0.96%	1.24%
N#Cc1ccc(-c2ccc(OCC(O)CN3CCCN(Cc4cccc(O)c4Cl)CC3)cc2)cc1 (stereo unspecified)	4.04%	0.72%	1.67%
N#Cc1cc(N(CCCOc2cccc(OC(F)(F)F)c2)Cc2ccccc2C(F)(F)F)ccc1C(F)(F)F	-0.77%	-0.39%	0.94%
CNC(=O)c1cnc(Nc2ccc(N3CCN(C)CC3)c(C)c2)nc1NC	-0.78%	-3.69%	3.79%
Cc1ccc2[nH]c(/C=C/c3cccc4cc[nH]c34)nc2c1	4.9%	4.05%	0.48%
O=C(NCCCNc1nc2ccccc2[nH]1)c1cccc(OC(F)(F)F)c1	2.27%	-0.62%	1.46%
COc1ccc(CNc2cc(C)nc3sc4c(c23)CCC2(C4)OCCO2)cc1	1.79%	1.85%	0.47%
COc1ccccc1N1CCN(C(C(=O)NCc2cccc(F)c2)c2ccc(C)cc2)CC1 (stereo unspecified)	2.99%	3.56%	-1.92%
O=C(Cc1c[nH]cn1)Nc1cccc(-c2ccc(-c3nc4ccccc4[nH]3)cc2)c1	1.81%	3.82%	-0.08%
Cc1cc(CNCCCCCCCNCc2cccc([N+](=O)[O-])c2)ccc1O	2.48%	1.23%	-1.43%
CCc1c[nH]c2c(N3CCCS3(=O)=O)cc(C(=O)N[C@@H](Cc3ccccc3)[C@H](O)CNC(C)(C)CCCC(C)C)cc12	1.92%	2.29%	0.89%
COc1cc(C(=O)Nc2cccc(-c3cn4cccc(C)c4n3)c2)cc(OC)c1OC	15.8%	10.9%	10.5%
Nc1c2c(nc3ccc(C(=O)Nc4ccc(Br)cc4)cc13)CCCC2	5.71%	6.08%	2.67%

Compound	inhibition [1]	inhibition [2]	inhibition [3]
CCOc1cc(C(=O)NCCN(C(C)C)C(C)C)ccc1-c1nc2cc(Cl)ccc2[nH]1	2.57%	1.66%	3.92%
CC(C)(C)c1ccc(CNC(=O)c2ccc(CNC3CCC(N)CC3)s2)cc1 (stereo unspecified)	-0.19%	0.91%	0.31%
CC(C)CCN1CCC(Oc2ccc(NC(=O)c3ccc4ncccc4c3)cc2Cl)C1 (stereo unspecified)	1.24%	2.56%	1.94%
CC(=O)NCCNCc1cccc(C(=O)NCc2cccc(C(F)(F)F)c2)c1	3.26%	5.92%	4.88%
Cc1cc(=O)c(-c2ccc(Oc3cccc(C(F)(F)F)c3)cc2)c(C)[nH]1	0.14% and -4.84%	2% and 2.11%	1.32% and -2.73%
COCCN1CCC(NCC(C)(C)c2nc(-c3ccc(Cl)c(O)c3)c(-c3ccncc3)[nH]2)CC1	4.86%	8.59%	6.49%
CCCCn1c(C(C)Oc2ccc(Cl)cc2Cl)nc2cc(S(N)(=O)=O)ccc21 (stereo unspecified)	-0.86%	-1.81%	-1.84%
CN(C)Cc1ccc(O)c(-c2ccc(C(C)(C)C)cc2)n1	-0.79%	0.1%	2.74%
Cc1cc(N2CCN(CC3CCN(C)CC3)CC2)nc(Nc2ccc(Cl)cc2)n1	0.56%	0.64%	2.21%
COc1cc(C(=O)N2C(c3nccs3)C(C(=O)N(OC)C(C)c3ccccc3)CC2(CC(C)C)C(=O)OC(C)(C)C)ccc1C(C)(C)C (stereo unspecified)	4.49%	3.71%	1.29%
CCN(CC)CCc1ccc2c(=O)cc(CCc3cccc(F)c3F)n(CC(=O)N(C)Cc3ccc(-c4ccc(C(F)(F)F)cc4)cc3)c2c1	5.18%	5.23%	3.78%
O=C(Cc1ccccc1)NC1(c2ccccc2)CCN(CCc2c[nH]c3ccc(F)cc23)CC1	-0.99%	0.25%	-0.69%
CC1(C)NC(N)=NC(=N)N1OCCCOc1cccc2ccccc12	54.8%	61.1%	45.4%
O=C(Nc1ccc(-c2nc3ccccc3[nH]2)cc1)C1CCCN(C2CCC2)C1 (stereo unspecified)	19.8%	14.7%	8.04%
O=C(Nc1cccc(F)c1)N(Cc1ccc(-c2ccc(CN3CCNCC3)cc2)cc1)C1CCN(Cc2ccccc2)CC1	-0.04%	-0.99%	-1.59%
CC(C)COc1ccc(Cl)cc1Cc1nc(-c2nc3ccc(CN(C)C)cc3[nH]2)co1	4.88%	4.73%	4.57%
